Assay results from PubChem BioAssay (NCATS).
Results filed as inconclusive are left out. Activity calls are given as the source filed them. Unless noted, calls follow the shape of the full dose curve.

Legend:
[1] = target: Alpha-galactosidase (Coffea arabica) (UniProt Q42656); assay: Counterscreen for Glucocerebrosidase Inhibitors: qHTS Assay for Coffee Bean alpha-Galactosidase at pH 5.9 (AID 998; active = well fitted curve in the direction sought with a large enough effect; an effect the other way counts as inactive or inconclusive;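 also: plate controls were uninhibited enzyme for no effect and no-enzyme basal signal for full effect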)
How it was run: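 In 50 mM citric acid pH 5.9 with 0.005% Tween-20, coffee bean enzyme hydrolyses 80 uM 4-MU alpha-D-galactopyranoside over 20 min at RT. Activity is normalized to controls; AC50 comes from Hill-modelled concentration-response data.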

[2] = Validation screen for inhibitors of Lassa infection (AID 463096); also: % is scaled to controls: 0 for no effect and ±100 for the full control effect
[3] = Inducers of the Endoplasmic Reticulum Stress Response (ERSR) in human glioma: Validation (AID 504836; active = well fitted curve in the direction sought with a large enough effect; an effect the other way counts as inactive or inconclusive; also: 0% is about no effect)
How it was run: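 Stably transfected U87-MG human glioma cells carrying a GRP78-based luminescent sensor were seeded at 1000 cells/well, pin-dosed with compounds and incubated 16 h. Luciferase reagent was then added, and end-point luminescence was read after 10 min at room temperature.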

[4] = target: Bile acid receptor (Homo sapiens) (UniProt Q96RI1); assay: qHTS assay for small molecule agonists of farnesoid X receptor signaling (AID 588527); conditions: HEK293T FXR-UAS-bla, beta-lactamase ratio, 16 h; activation: stronger effect = higher value;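 also: 0% = vehicle basal and 100% = reference agonist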
How it was run: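 Read-out: beta-lactamase reporter fluorescence with CCF4 substrate in GeneBLAzer FXR-UAS-bla HEK293T cells, after 16 h compound exposure at 37 C. Response scaled between DMSO basal (0%) and chenodeoxycholic acid at 100 uM (100%).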

[5] = qHTS for Inhibitors of the Functional Ribonucleoprotein Complex (vRNP) of Lassa (LASV) Arenavirus: LASV Primary Screen - GLuc reporter signal (AID 1347082; calls by dose curve; tested in HEK293 reporter line; also: nearly all actives have a fitted effect of over 60% in size; also: potency is read from the fitted curve at half-maximal effect; as to activity change, negative = inhibition: % is scaled to controls: 0 for no effect and ±100 for the full control effect)
[6] = qHTS for Inhibitors of the Functional Ribonucleoprotein Complex (vRNP) of Lassa (LASV) Arenavirus: Viability assay - alamar blue signal for LASV Primary Screen (AID 1347083; calls by dose curve; tested in HEK293 reporter line; also: nearly all actives have a fitted effect of over 80% in size; also: potency is read from the fitted curve at half-maximal effect)
[7] = qHTS for Inhibitors of the Functional Ribonucleoprotein Complex (vRNP) of Lymphocytic Choriomeningitis Arenaviruses (LCMV): Viability assay - alamar blue signal for LCMV Primary Screen (AID 1347085; calls by dose curve; tested in HEK293 reporter line; also: nearly all actives have a fitted effect of over 80% in size; also: potency is read from the fitted curve at half-maximal effect)
[8] = target: Nucleoprotein (Lymphocytic choriomeningitis virus (strain Armstrong)) (UniProt P09992); assay: qHTS for Inhibitors of the Functional Ribonucleoprotein Complex (vRNP) of Lymphocytic Choriomeningitis Arenaviruses (LCMV): LCMV Primary Screen - GLuc reporter signal (AID 1347086); also: nearly all actives have a fitted effect of over 70% in size; also: potency is read from the fitted curve at half-maximal effect; as to activity change, negative = inhibition: % is scaled to controls: 0 for no effect and ±100 for the full control effect
[9] = Cytotoxicity counterscreen for inhibitors of SARS-CoV-2 cell entry (AID 1645845); also: nearly all actives have a fitted effect of over 50% in size
How it was run: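 After a 15 min room-temperature ATPLite 1step step, luminescence reflected ATP remaining in HEK293-ACE2 cells exposed to compound for 1 h plus 48 h at 37 C, with percent activity set by cell and no-cell controls.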

[10] = Primary qHTS to identify inhibitors of SARS-CoV-2 cell entry (AID 1645846); conditions: activity change, negative = inhibition: at 57.1 µM (top of the series) unless noted; also: nearly all actives have a fitted effect of over 45% in size
How it was run: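 HEK293 cells stably expressing human ACE2, pre-treated 1 h with compound, then infected with MLV particles pseudotyped with Wuhan-Hu-1 spike (C-terminal 19-aa truncation). Luciferase luminescence after 48 h at 37 °C, normalised to spike PP and bald PP.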

[11] = target: Alpha-galactosidase (Coffea arabica) (UniProt Q42656); assay: Counterscreen for Glucocerebrosidase Inhibitors: qHTS Assay for Coffee Bean alpha-Galactosidase at pH 4.5 (AID 957; active = well fitted curve in the direction sought with a large enough effect; an effect the other way counts as inactive or inconclusive;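 also: plate controls were enzyme alone for no effect and no enzyme for full effect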)
How it was run: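 Fluorogenic qHTS at pH 4.5 (citrate buffer with Tween-20): 2 nM enzyme, 80 uM 4-MU-alpha-galactoside substrate, compound titrated 0.7 nM to 77 uM, 20 min room temperature. Glycine/NaOH stop; 4-MU read Ex 365/Em 440; Hill-equation AC50 against no-enzyme and enzyme controls.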

[12] = qHTS profiling of the MIPE4 collection as inhibitors of Plasmodium falciparum (3D7) proliferation (AID 743344; call rule not given here;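 also: scaled between DMSO vehicle wells and 0.29 µM artemisinin as full inhibition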); conditions: P. falciparum 3D7 in erythrocytes, SYBR Green DNA fluorescence, 72 h; at 28.5 µM (top of the series) unless noted
How it was run: (§1)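 Parasite DNA was quantified by SYBR Green I fluorescence (ex 485, em 535 nm) after overnight lysis in saponin/Triton buffer at room temperature. Cultures at 0.3% parasitemia and 2.5% hematocrit were first exposed to compound for 72 h at 37 C; signals were normalised to artemisinin (0.29 uM) and vehicle wells.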

[13] = qHTS profiling of the MIPE4 collection as inhibitors of Plasmodium falciparum (DD2) proliferation (AID 743345; call rule not given here); conditions: P. falciparum Dd2 in erythrocytes, SYBR Green DNA, 72 h; at 28.5 µM (top of the series) unless noted
How it was run: as §1

[14] = qHTS profiling of the MIPE4 collection as inhibitors of Plasmodium falciparum (DD2) proliferation (Rep 2) (AID 743346; call rule not given here); conditions: P. falciparum Dd2 in erythrocytes, SYBR Green DNA, 72 h; at 28.5 µM (top of the series) unless noted
How it was run: as §1

[15] = qHTS profiling for inhibitors of Plasmodium falciparum (3D7) proliferation (AID 743322; call rule not given here;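 also: infected erythrocytes exposed to compound for 72 h before lysis; 100% = DMSO vehicle wells and 0% = 0.29 µM artemisinin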); conditions: P. falciparum 3D7 proliferation; at 28.7 µM (top of the series)
How it was run: as §1

[16] = qHTS profiling for inhibitors of Plasmodium falciparum (DD2) proliferation (AID 743323; call rule not given here); conditions: lower = more inhibition; at 28.7 µM (top of the series)
How it was run: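 1536-well qHTS; infected RBCs 0.3% parasitemia/2.5% Hct final; cpd 72 h 37 C 5% CO2; lysis buffer + SYBR Green I, o/n RT dark; FI 485/535; norm. to 0.29 uM artemisinin and DMSO, plate-stack corrected.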

[17] = qHTS profiling for inhibitors of Plasmodium falciparum (HB3) proliferation (AID 743324; active = well fitted curve in the direction sought with a large enough effect; an effect the other way counts as inactive or inconclusive;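 also: 100% = DMSO vehicle wells and 0% = artemisinin-treated control wells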); conditions: Plasmodium falciparum HB3 blood-stage proliferation; at 28.7 µM (top of the series)
How it was run: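 SYBR Green fluorescence (485 ex/535 em) of lysed cultures, incubated overnight at room temperature in the dark, quantifies parasite DNA. Infected erythrocytes at 0.3% parasitemia and 2.5% hematocrit were exposed 72 h; values normalized to DMSO and 0.29 uM artemisinin controls.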

[18] = target: Cytochrome P450 3A4 (Homo sapiens) (UniProt P08684); assay: qHTS Assay for Activators of Cytochrome P450 3A4 (AID 885; active = well fitted curve in the direction sought with a large enough effect; an effect the other way counts as inactive or inconclusive; also: nearly all actives have a fitted effect of over 65% in size)
How it was run: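 Activators are scored by enhanced luminescence from CYP3A4 conversion of luciferin-PPXE (25uM, equal to KM) to luciferin, after 60 min at RT with an NADPH-regenerating system.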

[19] = target: Cytochrome P450 2C19 (Homo sapiens) (UniProt P33261); assay: qHTS Assay for Inhibitors and Substrates of Cytochrome P450 2C19 (AID 899; active = well fitted curve in the direction sought with a large enough effect; an effect the other way counts as inactive or inconclusive; also: potency is read from the fitted curve at half-maximal effect; nearly all actives have a fitted effect of over 60% in size)
How it was run: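 NADPH-dependent conversion of Luciferin-H EGE (10uM, at KM) by 5nM enzyme in 50mM KPO4, 60 min at 37C following 10 min compound preincubation. Stopped with luciferin detection buffer; luminescence read after 20 min.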

[20] = target: Estrogen receptor (Homo sapiens) (UniProt P03372); assay: qHTS assay for small molecule agonists of estrogen receptor alpha signaling (AID 588514); also: potency is read from the fitted curve at half-maximal effect; nearly all actives have a fitted effect of over 70% in size
How it was run: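 EC50 and efficacy came from Hill fits of beta-lactamase reporter signal (CCF4 dye, 2 h at room temperature) scaled between DMSO and 20 nM 17-beta-estradiol. Agonist mode: HEK293 ER-alpha-UAS-bla cells in charcoal/dextran-stripped serum medium, 18 h compound exposure at 37 C.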

[21] = qHTS assay for small molecule agonists of the antioxidant response element (ARE) signaling pathway (AID 651741; active = well fitted activation curve with a large enough effect in the signal ratio; the % refers to the signal ratio; also: potency is read from the fitted curve at half-maximal effect)
How it was run: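 Reporter: beta-lactamase under ARE, stably in HepG2. Exposure: 16 h, 37 C, compounds delivered in DMSO by pin tool after 5 h cell preincubation. Readout: FRET substrate fluorescence after 2 h at RT.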

Alpha-galactosidase (Coffea arabica), sequence (Q42656 whole entry, looked up): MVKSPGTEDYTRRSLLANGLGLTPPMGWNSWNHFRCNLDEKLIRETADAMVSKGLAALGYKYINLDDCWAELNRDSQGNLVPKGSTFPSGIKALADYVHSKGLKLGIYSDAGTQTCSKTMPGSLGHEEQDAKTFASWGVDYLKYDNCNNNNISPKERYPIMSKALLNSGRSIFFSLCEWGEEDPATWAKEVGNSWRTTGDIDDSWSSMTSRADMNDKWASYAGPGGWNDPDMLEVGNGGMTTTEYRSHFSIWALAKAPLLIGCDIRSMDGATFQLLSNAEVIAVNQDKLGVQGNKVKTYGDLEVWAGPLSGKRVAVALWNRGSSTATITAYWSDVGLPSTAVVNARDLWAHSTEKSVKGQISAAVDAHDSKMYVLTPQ
Nucleoprotein (Lymphocytic choriomeningitis virus (strain Armstrong)), sequence (P09992 whole entry, looked up): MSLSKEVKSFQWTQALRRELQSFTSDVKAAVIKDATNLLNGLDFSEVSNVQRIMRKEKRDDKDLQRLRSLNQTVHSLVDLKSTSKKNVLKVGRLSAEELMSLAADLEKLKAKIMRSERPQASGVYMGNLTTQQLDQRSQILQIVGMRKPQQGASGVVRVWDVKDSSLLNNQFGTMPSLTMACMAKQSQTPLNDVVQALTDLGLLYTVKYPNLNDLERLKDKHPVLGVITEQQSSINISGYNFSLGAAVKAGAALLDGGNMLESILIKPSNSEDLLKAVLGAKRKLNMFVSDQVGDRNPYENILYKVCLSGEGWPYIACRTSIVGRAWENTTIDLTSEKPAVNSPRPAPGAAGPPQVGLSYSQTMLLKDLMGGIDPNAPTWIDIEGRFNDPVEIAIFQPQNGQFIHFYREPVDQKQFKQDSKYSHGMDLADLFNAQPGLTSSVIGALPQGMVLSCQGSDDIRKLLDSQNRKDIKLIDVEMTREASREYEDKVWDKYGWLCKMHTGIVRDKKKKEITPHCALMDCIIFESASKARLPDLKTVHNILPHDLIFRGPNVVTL
Bile acid receptor (Homo sapiens), sequence (Q96RI1 whole entry, looked up): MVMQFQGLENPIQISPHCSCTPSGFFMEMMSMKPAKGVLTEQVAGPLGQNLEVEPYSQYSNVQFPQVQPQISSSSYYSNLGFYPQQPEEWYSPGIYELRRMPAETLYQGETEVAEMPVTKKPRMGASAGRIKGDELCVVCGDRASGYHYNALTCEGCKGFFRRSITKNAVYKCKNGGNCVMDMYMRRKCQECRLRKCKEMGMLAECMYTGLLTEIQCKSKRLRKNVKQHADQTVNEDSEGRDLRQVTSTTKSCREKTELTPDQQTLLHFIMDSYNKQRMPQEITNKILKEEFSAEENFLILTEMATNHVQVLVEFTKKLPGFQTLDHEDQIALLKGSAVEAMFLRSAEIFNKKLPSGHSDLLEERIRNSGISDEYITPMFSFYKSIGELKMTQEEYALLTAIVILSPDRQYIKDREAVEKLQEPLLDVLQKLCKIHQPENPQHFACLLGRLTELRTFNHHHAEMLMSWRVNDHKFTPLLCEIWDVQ
Cytochrome P450 3A4 (Homo sapiens), sequence (P08684 whole entry, looked up): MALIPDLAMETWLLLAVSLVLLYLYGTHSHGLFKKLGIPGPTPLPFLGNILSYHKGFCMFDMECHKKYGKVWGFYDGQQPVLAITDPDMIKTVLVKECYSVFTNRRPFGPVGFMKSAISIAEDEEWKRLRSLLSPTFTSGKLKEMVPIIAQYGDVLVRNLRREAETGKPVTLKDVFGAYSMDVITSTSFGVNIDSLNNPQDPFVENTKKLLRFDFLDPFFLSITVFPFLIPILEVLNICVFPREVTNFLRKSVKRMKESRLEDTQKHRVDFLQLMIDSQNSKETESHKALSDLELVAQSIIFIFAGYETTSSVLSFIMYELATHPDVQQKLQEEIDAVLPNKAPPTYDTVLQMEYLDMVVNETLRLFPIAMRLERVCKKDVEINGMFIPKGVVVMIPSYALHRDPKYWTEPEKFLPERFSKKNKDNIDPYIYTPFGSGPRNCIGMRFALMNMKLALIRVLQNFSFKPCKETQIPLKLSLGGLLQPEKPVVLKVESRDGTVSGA
Cytochrome P450 2C19 (Homo sapiens), sequence (P33261 whole entry, looked up): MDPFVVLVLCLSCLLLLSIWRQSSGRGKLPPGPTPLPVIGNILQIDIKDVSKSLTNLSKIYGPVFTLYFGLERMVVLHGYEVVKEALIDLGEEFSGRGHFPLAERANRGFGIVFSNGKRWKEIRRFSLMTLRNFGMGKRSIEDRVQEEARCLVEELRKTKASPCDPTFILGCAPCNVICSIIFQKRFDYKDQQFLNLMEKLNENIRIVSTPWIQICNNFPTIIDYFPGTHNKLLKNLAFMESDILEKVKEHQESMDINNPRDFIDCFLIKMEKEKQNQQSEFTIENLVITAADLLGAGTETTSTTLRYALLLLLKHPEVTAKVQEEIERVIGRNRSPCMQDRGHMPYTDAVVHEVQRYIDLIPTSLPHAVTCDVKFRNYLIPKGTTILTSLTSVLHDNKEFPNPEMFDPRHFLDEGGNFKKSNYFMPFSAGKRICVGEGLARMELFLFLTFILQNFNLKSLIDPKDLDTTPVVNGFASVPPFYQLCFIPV
Estrogen receptor (Homo sapiens), sequence (P03372 whole entry, looked up): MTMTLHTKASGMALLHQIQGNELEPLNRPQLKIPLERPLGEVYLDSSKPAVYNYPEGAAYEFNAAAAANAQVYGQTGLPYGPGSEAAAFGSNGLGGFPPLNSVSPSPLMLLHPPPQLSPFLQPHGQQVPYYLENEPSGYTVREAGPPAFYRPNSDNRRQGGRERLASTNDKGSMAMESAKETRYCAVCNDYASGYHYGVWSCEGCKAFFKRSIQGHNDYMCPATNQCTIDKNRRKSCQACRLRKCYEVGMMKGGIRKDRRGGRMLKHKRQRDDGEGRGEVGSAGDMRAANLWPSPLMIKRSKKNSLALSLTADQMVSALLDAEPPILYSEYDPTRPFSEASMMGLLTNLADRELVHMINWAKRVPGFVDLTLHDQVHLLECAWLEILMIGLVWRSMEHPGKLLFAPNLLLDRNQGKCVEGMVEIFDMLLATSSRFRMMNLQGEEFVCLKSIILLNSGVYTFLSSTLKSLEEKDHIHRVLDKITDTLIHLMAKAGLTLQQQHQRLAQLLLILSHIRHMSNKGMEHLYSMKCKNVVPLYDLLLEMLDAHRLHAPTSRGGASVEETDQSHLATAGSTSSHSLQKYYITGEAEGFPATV

CCCc1c(OCCCOc2ccc(OCC(=O)O)cc2)ccc(C(C)=O)c1O
inactive: outcome [1] | Potency [2] | outcome [3] | activation [4] 3% | Potency [5] | Potency [6] | Potency [7] | Potency [8] | Potency [9]
-13.9%: activity change, negative = inhibition [10]

COc1cccc(-c2cc(=O)c3ccccc3o2)c1N
inactive: outcome [11] | outcome [3] | Potency [5] | Potency [6] | Potency [7] | Potency [8] | Potency [9] | Potency [10]

C[C@@H](c1ncncc1F)[C@](O)(Cn1cncn1)c1ccc(F)cc1F
inactive: Potency [5] | Potency [6] | Potency [7] | Potency [8] | Potency [9]
104%: parasite growth remaining, % of DMSO control (lower = more inhibition) [13]
65.8%: parasite growth, % of DMSO control [12]
115%: parasite growth, % of control (lower = inhibition) [14]
-26.1%: activity change, negative = inhibition [10]

O=C(O)c1ccccc1C(=O)Nc1ccc(-c2ccccc2)cc1
93.6%: parasite growth, % of DMSO control [12]
inactive: Potency [5] | Potency [6] | Potency [7] | Potency [8] | Potency [9] | Potency [10]
82.2%: parasite growth, % of control (lower = inhibition) [14]
92.6%: activity, percent of control [16]
75.7%: remaining proliferation (% of control), lower = more inhibition [17]
93.1%: remaining parasite growth % (stronger effect = lower value) [15]

CCCCC(F)(F)[C@@]1(O)CC[C@H]2[C@H](CC(=O)[C@@H]2CCCCCCC(=O)O)O1
inactive: Potency [5] | Potency [6] | Potency [7] | Potency [8] | Potency [9] | Potency [10]

CCCCS(=N)(=O)CCC(N)C(=O)O (configuration not stated)
inactive: Potency [2] | outcome [3] | Potency [5] | Potency [6] | Potency [7] | Potency [8] | Potency [9] | Potency [10]

CCc1c(O)cc(O)c(C(=O)c2ccc(OCCN3CCOCC3)c(OC)c2)c1CC(=O)N(CCOC)CCOC
-26.7%: activity change, negative = inhibition [10]
inactive: Potency [9]
active: Potency [5] 12.2 µM | Potency [6] 6.11 µM | Potency [7] 5.44 µM | Potency [8] 3.43 µM

O=c1c(O)c(-c2cc(O)c(O)c(O)c2)oc2cc(O)cc(O)c12
inactive: Potency [18] | outcome [11] | outcome [1] | outcome [3] | Potency [5] | Potency [6] | Potency [7] | Potency [8] | Potency [9] | Potency [10]
active: Potency [19] 10 µM

Nc1nc2c(c(=O)[nH]1)N(C=O)[C@H](CNc1ccc(C(=O)N[C@@H](CCC(=O)O)C(=O)O)cc1)CN2
inactive: Potency [5] | Potency [6] | Potency [7] | Potency [8] | Potency [9] | Potency [10]

O=C1c2cccc(O)c2C(=O)c2c(O)cc(CO)cc21
321%: parasite growth, % of DMSO control [12]
-12.6%: activity change, negative = inhibition [10]
97.1%: parasite growth, % of control (lower = inhibition) [14]
active: Potency [20] 20 µM | Potency [21] 12.2 µM
inactive: activation [4] 4.08% | Potency [5] | Potency [6] | Potency [7] | Potency [8] | Potency [9]
99.1%: parasite growth remaining, % of DMSO control (lower = more inhibition) [13]
